Shown are actives, neighbours in structure and some others; about 4.1% of the full set was active somewhere.
MEKK3 PB1 HTS = modulators (inhibitors or enhancers) of MEK5 binding to human MEKK3 PB1 domain. bead-based flow cytometry, Alexa488-MEK5 binding to MEKK3; actives lie on both sides; 0 = blocked by unlabeled MEK5, 100 = vehicle. binding response (% of control), % at 10 µM. 290,000 compounds, 1.4% hits. AID 1529;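 active = binding response more than 3 SD above or below the average of its plate-row segment, actives on both sides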;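 note: Alexa488 bead fluorescence after subtracting the streptavidin-only scavenger bead signal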
SUMO Mot1 rescue = SUMOylation pathway inhibition by Mot1-301 growth rescue; S. cerevisiae Mot1-301 growth rescue, ATP luminescence, 38.5C; percent above DMSO median, 100 means doubled; growth rescue, % at 18.8 µM; 320,000 compounds, 1% hits; AID 2716;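 active = every valid replicate shows activation above 250% relative to neutral control wells; inactive = the rest, any valid replicate at or below 250%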;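 note: OY570 slx delta 5 strain wells were the positive control but not used for scaling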
CHT block = inhibitors of human choline transporter CHT | CHT-expressing cells, membrane potential dye, choline response; active compounds read low | B-score at 10 µM | 310,000 compounds, 0.86% hits | AID 488975;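 active = B-score over 3 SD under the library average, and starting fluorescence ratio not unusually high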;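 note: choline stimulus applied at its EC90 after an EC20 pre-addition; B-score computed on integrated fluorescence ratio after choline addition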
MEKK2mut PB1 HTS = signal of MEK5 binding to mutant human MEKK2 PB1 domain; bead flow cytometry, Alexa488-MEK5 binding to MEKK2 mutant; percent response, % at 10 µM; 290,000 compounds, 0.35% hits; AID 1530; in the data active = percent response above about 24%, passing the limit was not always enough
CHT PAM = allosterically activates the human high affinity choline transporter; CHT-expressing cells, membrane potential dye, choline EC20; active compounds read high; LV-AA mutant CHT in HEK293 cells; 310,000 compounds, 0.49% hits; B-score at 10 µM;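 active = initial fluorescence not abnormally high and integrated response B-score, plate-corrected, over 3 SD above library mean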
MEKK2 WT-MEK5 = raises or lowers MEK5 binding to wildtype human MEKK2 PB1 domain; Q9Y2U5; bead flow cytometry, Alexa488-MEK5 binding to MEKK2 WT; actives lie on both sides; binding response (% of control), % at 10 µM; 290,000 compounds, 1.1% hits; AID 1531; in the data active = binding response below about 67% or above about 130%
CHT act confirm = confirmation of human choline transporter (CHT) activators; CHT-expressing cells, membrane potential dye fluorescence (FDSS); % of choline EC20–EC90 response window; HEK293 expressing CHT LV-AA mutant; choline added at its EC20; AID 504833; 2,500 compounds, 91% hits; activation, % at 10 µM; shares compounds with CHT PAM;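 active = primary screen active, with duplicate mean activation above negative control mean plus 3 SD, cut at about 11% in these data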
HEK293 MP dye = counter-screen for CHT activators: effect in parental HEK293 cells; shares compounds with CHT PAM; AID 623908; ratio readout change at 10 µM, hits read low; 2,500 compounds, 62% hits; membrane potential dye fluorescence (FDSS); measured after EC20 choline addition;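 active = duplicate-averaged ratio beyond 3 SD from buffer wells, up or down, though filed actives are nearly all decreases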
An asterisk follows results filed as active; i = inactive; . = no result given.

SMILES	MEKK3 PB1 HTS	SUMO Mot1 rescue	CHT block	MEKK2mut PB1 HTS	CHT PAM	MEKK2 WT-MEK5	CHT act confirm	HEK293 MP dye
Cc1ccc(-c2csc(N(CCCN3CCOCC3)C(=O)c3ccco3)n2)cc1	105	.	i	6	i	102	.	.
CN(C)CCCN(C(=O)c1ccc(Br)s1)c1nc2cc3c(cc2s1)OCCO3	.	-6	i	.	i	.	.	.
COc1ccc(/C=C(/C#N)C(=O)Nc2ccccc2C)cc1C(=O)O	108	0	i	0	i	106	.	.
CC(=O)c1cccc(Nc2cc(C)nc3ccccc23)c1	95	-13	i	-13	i	95	.	.
Cc1[nH]c2ccc(C(=O)NCCCN3CCCC3)cc2c1C	104	225	i	15	i	127	.	.
O=C(CSc1ccc2nnc(-c3ccccn3)n2n1)N1CCOCC1	95	-4	i	-5	i	104	42*	-36*
CCN1CCN(c2nc3c(c(=O)[nH]c(=O)n3C)n2CCCSc2ncccn2)CC1	102	-4	i	3	7.5*	98	50*	-55*
CC(C)c1nc(SCC(=O)Nc2nc3c(s2)CCCC3)c2ccccc2n1	.	6	i	.	9*	.	28*	i
Cc1ccc(C)c(C(=O)OCC(=O)N(C)c2ccccc2)c1	100	4	i	0	i	99	.	.
CCOc1ccc(-c2nc(CSCC(=O)N3CCN(C(=O)c4ccco4)CC3)c(C)o2)cc1	96	-10	i	-1	i	92	.	.
O=C1CN(C(=O)c2c(F)cccc2F)C(c2ccccc2)c2cc(Br)ccc2N1 (configuration not stated)	106	-4	i	3	i	100	14*	i
COc1ccc(C2=NCCn3cccc32)c(OC)c1	101	1	i	2	i	99	43*	-49*
c1ccc(-c2nnc(-c3ccccn3)nc2NC2CCCCC2)cc1	107	-23	i	3	i	104	-4	i
COC(=O)c1sc(NC(=O)C(C)c2ccccc2)nc1C (configuration not stated)	101	-4	i	-2	6.7*	102	30*	i
CC1C(=O)C(C)C(c2ccccc2F)NC1c1ccccc1F (configuration not stated)	105	36	i	7	i	103	28*	i
O=C(CN1C(=O)C2CC=CCC2C1=O)Nc1nc2ccccc2s1 (configuration not stated)	95	-4	i	-8	i	89	.	.
Cc1ccc(S(=O)(=O)c2nc(-c3ccco3)oc2SC(C)C)cc1	108	-8	i	4	i	107	15*	i
O=C(CCNS(=O)(=O)c1ccccc1)N1CCN(c2ccccc2F)CC1	102	-10	i	9	i	101	.	.
CC1Cc2cc(S(=O)(=O)N3CCN(c4ccccc4F)CC3)ccc2N1C(=O)C1CC1 (configuration not stated)	105	3	i	1	7.5*	98	20*	i
CN(C)CCNc1nc(-c2ccco2)c2c(c1C#N)CC(C)(C)OC2	103	16	i	4	11*	108	65*	-91*
Cn1c(=O)[nH]c(=O)c2c1nc(N1CCc3ccccc3C1)n2CCSc1nc2ccccc2s1	98	26	i	-5	i	90	.	.
COCCSc1nc(N)c2c3c(sc2n1)CN(C)CC3	104	-1	i	20	6.4*	103	41*	-51*
